This is part of a sample that, as a whole, favours compounds with a hit. Of some 83,000 tested, about 20% had one in any assay.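 Each cell line was grown in a 96-well plate and treated with one concentration of compound for 48 hours. Values below 10 were considered active.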 Unmarked numbers belong to inactive results. The source made the active and inactive calls.
tested on: MDA-MB-435 melanoma; assay: NCI-60 one-dose screen, 48 h (100 = growth as untreated, 0 = no growth, -100 = all killed); conditions: 10 µM unless noted

Compound	growth
O=C1Cc2c([nH]c3ccc([N+](=O)[O-])cc23)-c2ccccc2N1	16.2%
Cc1ccccc1CNc1ncnc2[nH]ncc12	90.3%
COc1ccc(OC)c(Nc2nc(-c3c(C)nc4sccn34)cs2)c1	66.1%
COc1cc2c(cc1OC)C(=O)OC2	103%
CN=C1C=C/C(=N/N=c2/ccn(O)cc2C)C=C1C	102%
Cc1nc2ccc(Nc3nc(N4CCOCC4)nc(N4CCN(C)CC4)n3)cc2n1Cc1ccccc1	91%
CC(C)=CCC[C@H](C)c1ccc(C)c2c1OCN(CCO)C2	101%
COc1ccc(NC(=O)c2ccc(C(F)(F)F)nc2Nc2ccc(Cl)cc2C)cc1Cl	18.6%
O=C(NCCNC(=O)c1cc(S(=O)(=O)NCCc2ccccc2)c(O)c(O)c1O)c1cc(S(=O)(=O)NCCc2ccccc2)c(O)c(O)c1O	35.2%
Cc1ccc(NC(=O)Cn2nncc2CN2C(=O)CSC2=O)cc1C	100%
Brc1ccccc1Cn1c(-c2cncs2)nc2ccccc21	110%
COc1cccc(Cn2c(-c3nonc3NC(C)=O)nc3ccccc32)c1	-35% (active)
CN1CCN(Cc2ccc(NC(=O)c3cccc(C#Cc4cnc(N)c5ncccc45)c3F)cc2C(F)(F)F)CC1	-82.7% (active)
O=C(Oc1c(Cl)c(Cl)c(Cl)c(Cl)c1Cl)C1CCCN1C(=O)OCc1ccccc1 (stereo unspecified)	84.2%
Clc1ccc(Nc2ncnc3c2sc2ncccc23)cc1	36.2%
COc1ccc(/C=C/C(=O)c2ccc(NC(=O)CSc3nnc(-c4ccc(OC)cc4)n3-c3ccccc3)cc2)cc1	98.3%
CCCCNCCC(O)c1cc2ccc(C(F)(F)F)cc2c2cc(C(F)(F)F)ccc12 (stereo unspecified)	-69.3% (active)
Cc1ccc(N2C3c4ccccc4N(S(=O)(=O)c4ccc(C)cc4)C2c2ccccc2N3S(=O)(=O)c2ccc(C)cc2)cc1	99.9%
Cc1ccc(C2CC(c3cccs3)=NN2c2ccc(S(N)(=O)=O)cc2)s1 (stereo unspecified)	80.8%

Compound	growth
O=C(Nc1ccc(OS(=O)(=O)c2ccc(F)cc2)cc1)C12CC3CC(CC(C3)C1)C2	82.9%
CCCCCc1c(C)[nH]c(/C=C2\N=C(c3ccc[nH]3)C=C2CC)c1C	-77.9% (active)
CC(COC(=O)c1ccccc1)N1CC2CCC(C1)O2 (stereo unspecified)	98.1%
Cc1cc(C)c(C#N)c(SCC(=O)c2sc3c(C#N)c(C)cc(C)[n+]3c2[O-])n1	-59.2% (active)
COc1ccc(-c2nc(-c3ccccc3OCc3ccccc3OC)nc(C)c2C(C)=O)cc1	90.4%
COc1c(-c2cc(-c3ccc(C)o3)[nH]c(=O)n2)c(O)cc2occc12	-38.6% (active)
Cc1cc(NC(=O)C2c3ccccc3C(=O)N(CC(C)C)C2c2cccs2)no1 (stereo unspecified)	-43.8% (active)
OC(c1cc2c(Cl)cc(Cl)cc2c2cc(C(F)(F)F)ccc12)C1CCCCN1 (stereo unspecified)	-65.5% (active)
Cc1nc2ccc(Nc3nc(Cl)nc(N4CCOCC4)n3)cc2n1Cc1ccccc1	110%
O=C(CS)OCC(COC(=O)CS)(COC(=O)CS)COC(=O)CS	78.8%
C=CCN(CCOC(=O)c1ccc([N+](=O)[O-])cc1)CCOC(=O)c1ccc([N+](=O)[O-])cc1	107%
CCN1CCN(Cc2ccc(NC(=O)c3nc4ccc5[nH]ncc5c4c4c3CCCC4)cc2C(F)(F)F)CC1	-87.9% (active)
CN(C)c1ccc(N2Cc3ccccc3OC3=C2C(=O)c2c(O)ccc(O)c2C3=O)cn1	-21.3% (active)
CCCc1n(Cc2ccc3ccccc3n2)cc[n+]1Cc1ccc2ccccc2c1	-6.36% (active)
COc1cc(-c2csc(NC(=O)Nc3cccc(C(F)(F)F)c3)n2)cc(OC)c1OC	57.1%
COc1ccc2[nH]c(C(=O)OCc3ccc4c(Br)cc(Br)c(O)c4n3)cc2c1	-72.4% (active)
Cc1cc(C)cc(CCCCCCCCCCCCCCCCCC(=O)O)c1	115%
CS(=O)(=O)Nc1cc(-c2cc3ncc(C#N)c(Nc4ccc(Oc5ccccc5)c(Cl)c4)c3s2)cnc1Cl	67.4%
CCn1c(CN2CCN(Cc3ccccc3)CC2)nc2cc(NC(=O)c3cccs3)ccc21	-89% (active)

tested on: SW-620 colon; assay: as above; conditions: 10 µM unless noted

Compound	growth
O=C1Cc2c([nH]c3ccc([N+](=O)[O-])cc23)-c2ccccc2N1	-3.84% (active)
Cc1ccccc1CNc1ncnc2[nH]ncc12	114%
COc1ccc(OC)c(Nc2nc(-c3c(C)nc4sccn34)cs2)c1	84.2%
COc1cc2c(cc1OC)C(=O)OC2	104%
CN=C1C=C/C(=N/N=c2/ccn(O)cc2C)C=C1C	98.5%
Cc1nc2ccc(Nc3nc(N4CCOCC4)nc(N4CCN(C)CC4)n3)cc2n1Cc1ccccc1	96.9%
CC(C)=CCC[C@H](C)c1ccc(C)c2c1OCN(CCO)C2	100%
COc1ccc(NC(=O)c2ccc(C(F)(F)F)nc2Nc2ccc(Cl)cc2C)cc1Cl	13.4%
O=C(NCCNC(=O)c1cc(S(=O)(=O)NCCc2ccccc2)c(O)c(O)c1O)c1cc(S(=O)(=O)NCCc2ccccc2)c(O)c(O)c1O	54.7%
Cc1ccc(NC(=O)Cn2nncc2CN2C(=O)CSC2=O)cc1C	99.3%
Brc1ccccc1Cn1c(-c2cncs2)nc2ccccc21	88.4%
COc1cccc(Cn2c(-c3nonc3NC(C)=O)nc3ccccc32)c1	28.7%
CN1CCN(Cc2ccc(NC(=O)c3cccc(C#Cc4cnc(N)c5ncccc45)c3F)cc2C(F)(F)F)CC1	-49.9% (active)
O=C(Oc1c(Cl)c(Cl)c(Cl)c(Cl)c1Cl)C1CCCN1C(=O)OCc1ccccc1 (stereo unspecified)	22.2%
Clc1ccc(Nc2ncnc3c2sc2ncccc23)cc1	46.6%
COc1ccc(/C=C/C(=O)c2ccc(NC(=O)CSc3nnc(-c4ccc(OC)cc4)n3-c3ccccc3)cc2)cc1	102%
CCCCNCCC(O)c1cc2ccc(C(F)(F)F)cc2c2cc(C(F)(F)F)ccc12 (stereo unspecified)	-76.2% (active)
Cc1ccc(N2C3c4ccccc4N(S(=O)(=O)c4ccc(C)cc4)C2c2ccccc2N3S(=O)(=O)c2ccc(C)cc2)cc1	96.6%
Cc1ccc(C2CC(c3cccs3)=NN2c2ccc(S(N)(=O)=O)cc2)s1 (stereo unspecified)	97.8%

Compound	growth
O=C(Nc1ccc(OS(=O)(=O)c2ccc(F)cc2)cc1)C12CC3CC(CC(C3)C1)C2	39.4%
CCCCCc1c(C)[nH]c(/C=C2\N=C(c3ccc[nH]3)C=C2CC)c1C	-92.6% (active)
CC(COC(=O)c1ccccc1)N1CC2CCC(C1)O2 (stereo unspecified)	97.6%
Cc1cc(C)c(C#N)c(SCC(=O)c2sc3c(C#N)c(C)cc(C)[n+]3c2[O-])n1	20.3%
COc1ccc(-c2nc(-c3ccccc3OCc3ccccc3OC)nc(C)c2C(C)=O)cc1	67.5%
COc1c(-c2cc(-c3ccc(C)o3)[nH]c(=O)n2)c(O)cc2occc12	22.3%
Cc1cc(NC(=O)C2c3ccccc3C(=O)N(CC(C)C)C2c2cccs2)no1 (stereo unspecified)	-57% (active)
OC(c1cc2c(Cl)cc(Cl)cc2c2cc(C(F)(F)F)ccc12)C1CCCCN1 (stereo unspecified)	-74.4% (active)
Cc1nc2ccc(Nc3nc(Cl)nc(N4CCOCC4)n3)cc2n1Cc1ccccc1	70.4%
O=C(CS)OCC(COC(=O)CS)(COC(=O)CS)COC(=O)CS	107%
C=CCN(CCOC(=O)c1ccc([N+](=O)[O-])cc1)CCOC(=O)c1ccc([N+](=O)[O-])cc1	100%
CCN1CCN(Cc2ccc(NC(=O)c3nc4ccc5[nH]ncc5c4c4c3CCCC4)cc2C(F)(F)F)CC1	-58.3% (active)
CN(C)c1ccc(N2Cc3ccccc3OC3=C2C(=O)c2c(O)ccc(O)c2C3=O)cn1	-58.3% (active)
CCCc1n(Cc2ccc3ccccc3n2)cc[n+]1Cc1ccc2ccccc2c1	15%
COc1cc(-c2csc(NC(=O)Nc3cccc(C(F)(F)F)c3)n2)cc(OC)c1OC	74.3%
COc1ccc2[nH]c(C(=O)OCc3ccc4c(Br)cc(Br)c(O)c4n3)cc2c1	-72.8% (active)
Cc1cc(C)cc(CCCCCCCCCCCCCCCCCC(=O)O)c1	108%
CS(=O)(=O)Nc1cc(-c2cc3ncc(C#N)c(Nc4ccc(Oc5ccccc5)c(Cl)c4)c3s2)cnc1Cl	48%
CCn1c(CN2CCN(Cc3ccccc3)CC2)nc2cc(NC(=O)c3cccs3)ccc21	-82.8% (active)

From PubChem BioAssay (NCI)
